Vc quorum ag = induces V. cholerae light production without autoinducers; activation, % at 18.7 µM; V. cholerae BH1578 lux reporter, luminescence, 6 h; 0.16% of 350,000 active; in the data active = activation mostly above about 9.7%, no sharp cut-off
Rv3671c inh = Rv3671c (M. tuberculosis) protease inhibition | P9WHR9 | inhibition, % at 5.96 µM | 0.048% of 320,000 active | AID 2606; in the data active = inhibition above about 38%;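 note: extracellular domain of Rv3671c used as enzyme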
GDH-TPI inh = GDH-TPI coupled enzyme inhibition counter-screen | 1.2% of 360,000 active | GDH-TPI coupled enzyme counterscreen, NADH absorbance | AID 588335 | inhibition, % at 4.8 µM; in the data active = inhibition above about 30%
UGM FP inh = Mtb UDP-galactopyranose mutase inhibition; P9WIQ1; purified UGM, fluorescence polarization probe displacement; inhibition, % at 10 µM; 0.06% of 320,000 active; AID 504406; in the data active = inhibition above about 10%, passing the limit was not always enough
Mtb FBA inh = Mtb fructose-bisphosphate aldolase inhibition | P9WQA3 | purified M. tuberculosis FBA, fluorescence read-out | inhibition, % at 1 µM | 2.3% of 360,000 active; in the data active = inhibition above about 27%
RecA splice inh = blocks M. tuberculosis RecA intein splicing. 0.75% of 290,000 active. cell-free RecA intein splicing, fluorescence. inhibition, % (no concentration beside the values); in the data active = inhibition above about 30%
Target sequence (P9WHJ3 whole entry, looked up, canonical isoform): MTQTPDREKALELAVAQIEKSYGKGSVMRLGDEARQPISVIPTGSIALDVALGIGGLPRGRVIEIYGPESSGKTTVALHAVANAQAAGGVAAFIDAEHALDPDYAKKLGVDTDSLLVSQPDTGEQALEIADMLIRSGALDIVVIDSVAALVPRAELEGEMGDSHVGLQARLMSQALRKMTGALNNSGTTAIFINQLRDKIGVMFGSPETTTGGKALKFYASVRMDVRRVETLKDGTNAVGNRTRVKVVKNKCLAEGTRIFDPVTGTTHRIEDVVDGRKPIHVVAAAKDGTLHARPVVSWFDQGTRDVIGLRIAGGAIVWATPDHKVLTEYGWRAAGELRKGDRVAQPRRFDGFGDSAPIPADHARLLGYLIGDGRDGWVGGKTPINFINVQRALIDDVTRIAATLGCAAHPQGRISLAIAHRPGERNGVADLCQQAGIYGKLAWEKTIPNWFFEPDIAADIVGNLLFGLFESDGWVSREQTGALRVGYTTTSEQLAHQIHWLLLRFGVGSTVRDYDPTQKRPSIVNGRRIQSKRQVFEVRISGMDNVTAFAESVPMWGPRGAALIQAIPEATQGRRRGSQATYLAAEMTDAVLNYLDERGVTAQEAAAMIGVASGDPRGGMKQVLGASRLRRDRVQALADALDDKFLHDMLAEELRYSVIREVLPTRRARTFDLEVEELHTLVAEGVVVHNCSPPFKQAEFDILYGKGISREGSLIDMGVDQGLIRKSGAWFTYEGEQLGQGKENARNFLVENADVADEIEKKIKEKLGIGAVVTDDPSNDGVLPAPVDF
Large screens that a line does not name were inactive. Rows were chosen to be rich in hits. Some 4.1% of all compounds tested hit in one or more screens of this group.

COc1cc(N)c(Cc2nccc3cc(OC)c(OC)cc23)cc1OC	RecA splice inh 46
CC(C(=O)N1CCc2ccccc21)n1cnc2c1c(=O)n(C)c(=O)n2C (centres undefined)	none (no result: RecA splice inh)
CN(Cc1ccccc1C#N)S(=O)(=O)c1cccs1	none
O=C(C1CCC(=O)N(C2CCCC2)C1)N1CCN(c2ccccc2Cl)CC1 (centres undefined)	none
N#C/C(=C\c1cccn1S(=O)(=O)c1ccccc1)S(=O)(=O)c1ccc(F)cc1	none (no result: Rv3671c inh, UGM FP inh, RecA splice inh)
O=C(NCCCN1CCOCC1)c1cc(-c2ccc3c(c2)OCO3)nc2ccccc12	none (no result: Vc quorum ag)
CN1CCN(C(=O)CCN2C(=O)S/C(=C/c3ccc(Cl)cc3)C2=O)CC1	none
O=c1c([N+](=O)[O-])c(N2CCCCC2)c2ccccc2n1-c1ccccc1	Vc quorum ag active (no result: RecA splice inh)
NC(Cc1ccc(O)cc1)C(=O)NN=Cc1ccc(N(CCCl)CCCl)cc1 (centres undefined)	GDH-TPI inh 50 (no result: Rv3671c inh, UGM FP inh, RecA splice inh)
O=C1NC(c2ccccc2)=C(c2nc3ccccc3s2)C(c2ccccc2)N1 (centres undefined)	GDH-TPI inh 34
COc1ccc(OC)c(NC(=O)C2(C)CCN2CCc2ccccc2)c1 (centres undefined)	none (no result: Rv3671c inh, UGM FP inh, RecA splice inh)
CC(=O)c1ccc(S(=O)(=O)Nc2ccc(C(=O)NCC(c3ccco3)N3CCCC3)cc2)cc1 (centres undefined)	none (no result: Rv3671c inh, UGM FP inh, RecA splice inh)
Cn1c(CNC(=O)C(Cc2ccccc2)NC(=O)c2cccc(F)c2)cc(=O)n(C)c1=O (centres undefined)	none
Cc1c(C#N)c(NC(=O)CCl)n(Cc2ccccc2)c1C	RecA splice inh 43.7
CCCc1[nH]nc2c1C(c1ccc(O)c(OC)c1)C(C#N)=C(N)O2 (centres undefined)	RecA splice inh 79
Cc1ccc(-c2cccc(C(=O)NCc3ccccc3)n2)c2ccccc12	none
Cc1ccsc1C(=O)N1CCC1(C)C(=O)NCc1cccnc1 (centres undefined)	none (no result: Rv3671c inh, UGM FP inh, RecA splice inh)
CCC/C(O)=N\S(=O)(=O)c1ccc(N=NN(C)C)cc1	none
CCn1c(N)c(C(=O)NC)sc1=S	none
COc1ccc2cc(C(=O)C3CCCN(C(=O)CSc4nnc(C)o4)C3)ccc2c1 (centres undefined)	Mtb FBA inh 126
COc1ccc(Cc2nnc(SCC(=O)Nc3ccc(N4CCOCC4)cc3)n2C)cc1	none
COc1ccc2[nH]c(C(=O)N/N=C/c3ccc(O)cc3O)cc2c1	GDH-TPI inh 31 (no result: Rv3671c inh)
CCCC(=O)Nc1ccc2nn(-c3ccc(OC)cc3)nc2c1	Mtb FBA inh active
CCOc1ccccc1-c1ccc2nccn2c1	none (no result: Rv3671c inh, UGM FP inh, RecA splice inh)
CCCC(c1nnnn1Cc1ccc(OC)cc1)N1CCN(c2ccccc2)CC1 (centres undefined)	none (no result: Rv3671c inh, UGM FP inh)
CCCSc1nnc(Sc2nnnn2-c2ccccc2)s1	RecA splice inh 47
COc1ccc(-c2nc(-c3ccccc3)nc(N3CCN(C)CC3)c2C#N)cc1	Mtb FBA inh 38
Cc1ccc(-c2ccc3c(c2)O[C@H](CN(C)C(=O)Nc2ccc(C(F)(F)F)cc2)[C@H](C)CN([C@H](C)CO)S3(=O)=O)cc1	none (no result: Vc quorum ag, Rv3671c inh, GDH-TPI inh, UGM FP inh, RecA splice inh)
COc1ccc(C(=O)C2CCN(C(=O)c3ccc(OC)cc3)CC2)cc1	none
O=C(CSc1nc2ccccc2c(=O)[nH]1)Nc1ccc([N+](=O)[O-])cc1	GDH-TPI inh 38 (no result: RecA splice inh)
COc1cccc(CN(C)C(=O)CSCC(=O)Nc2cccc(C)c2)c1OC	none (no result: RecA splice inh)
CCCc1[nH]nc2c1C(c1ccc(OC)c(Cn3nnc4ccccc43)c1)C(C#N)=C(N)O2 (centres undefined)	RecA splice inh 70
CN(C)N=Nc1ccc(S(=O)(=O)/N=C(\O)c2ccccc2)cc1	GDH-TPI inh 39.2
COCCn1c(SCC(=O)NC2CCCC2)nc2c(c1=O)SCC2	none
Cc1cccc(C)c1NC(=O)COC(=O)c1c2c(nc3ccccc13)/C(=C\c1ccc3c(c1)OCO3)CCC2	UGM FP inh 19 (no result: RecA splice inh)
OC[C@@H]1CN(Cc2cccs2)C[C@H](n2cnc3c(N4CCOCC4)ncnc32)O1	none (no result: Rv3671c inh, UGM FP inh, RecA splice inh)
CC1CCN(c2ccc3c(c2)S(=O)(=O)c2cccc(C(=O)NCc4cccc(F)c4)c2C3=O)CC1	none (no result: RecA splice inh)
CN(Cc1cccs1)C(=O)CN1CCN(S(=O)(=O)c2ccc3c(c2)OCCCO3)CC1	none (no result: Rv3671c inh, UGM FP inh, RecA splice inh)
Cc1cc(/C=C(\C#N)C(=O)O)c(C)n1CC(C)C	GDH-TPI inh 35 (no result: RecA splice inh)
O=c1oc2c(CN3CCCCC3)c(O)ccc2cc1-c1nc2ccccc2[nH]1	none (no result: Rv3671c inh, UGM FP inh, RecA splice inh)
C=CCn1c(O)c(N=NC(=S)Nc2cccc(OC)c2)c2ccccc21	GDH-TPI inh 34.6
NS(=O)(=O)c1ccc(N=Nc2c(O)[nH]c(=S)[nH]c2=O)cc1	RecA splice inh 34
Cc1ccc(S(=O)(=O)CCC(=O)OC(C)C(=O)NC2CCCCC2C)cc1 (centres undefined)	none
CCc1cc(N2CCOCC2)cc2c1[nH]c1ccccc12	Mtb FBA inh 96.0
CCc1noc(C)c1C(=O)NCCN1C(=O)S/C(=C\c2ccc(OC)cc2)C1=O	GDH-TPI inh 30.8
O=C(NNC(=O)c1cccnc1Cl)c1ccc(F)cc1	none
CN(C)/C=C/c1onc(-c2c(Cl)cccc2Cl)c1C#N	GDH-TPI inh 31
COc1ccc(CCNC(=O)c2cc(-c3ccco3)nc3ccccc23)cc1	none (no result: Vc quorum ag, GDH-TPI inh, Mtb FBA inh)
CCn1c(SCC(=O)NC(C)C)nnc1-c1cccs1	Vc quorum ag 17
O=c1nc2scc(-c3ccccc3)n2c2ccccc12	GDH-TPI inh 36
CC(C)OC(=O)c1ccc(N2CCN(c3ccccc3F)CC2)nc1	none
CCN(C[C@H]1N[C@@](Cc2ccccc2)(C(=O)OC)[C@H]2C(=O)N(Cc3ccccc3)C(=O)[C@@H]12)S(=O)(=O)c1ccc(-c2ccccc2)cc1	GDH-TPI inh 32.3 (no result: RecA splice inh)
Nc1cc(-c2cccc([N+](=O)[O-])c2)[nH]n1	none
CCOc1ccccc1NC(=O)c1nc(S(=O)(=O)Cc2cccc(C)c2)ncc1Cl	none
N#Cc1c(C(F)(F)F)cc(=O)n2c1[nH]c1ccccc12	Mtb FBA inh active (no result: Rv3671c inh)
CCN(CC)S(=O)(=O)c1ccc(OCC(=O)NC2CCS(=O)(=O)C2)c([N+](=O)[O-])c1 (centres undefined)	none
Cn1c(O)c(/C=N/N2CCOCC2)c(=O)n(-c2ccccc2)c1=S	GDH-TPI inh 35
Cc1ccc(NCC(=O)N/N=C/c2cccn2C)cc1	GDH-TPI inh 35
Cc1ccc(NC(=O)CCNS(=O)(=O)c2ccc(OC(F)(F)F)cc2)c(O)c1	none
O=C(Nc1ccccc1NC(=O)c1ccco1)c1ccco1	none
O=C(NCCOC(=O)c1c(F)cccc1Cl)c1c(F)cccc1Cl	none (no result: Rv3671c inh)
